Only some compounds are listed: those with a hit (about 2.8% of all), similar ones and a draw of the others.
Integrin act MD: activates integrin-mediated alleviation for muscular dystrophy | alpha7betagal myoblasts, beta-gal FDG fluorescence, 48 h | Potency, µM (series often up to 38.3 µM), inactives show at the highest dose activation, usual class: activators | 350,000 compounds, 0.064% hits | AID 624291;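 note: potency is the fitted concentration of half-maximal effect; 100% = response of the positive control SU9516; nearly all actives have a fitted effect of over 60% in size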
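Alpha7betagal+/- myoblasts (passage 13) were plated 16-24 hr, then exposed to compounds (1:260 dilution of DMSO stock) for 48 hours at 37C. After MPER lysis, β-galactosidase reporter activity was read as FDG fluorescence (ex 480/em 540) after 30 minutes.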
PTHR1 ag: PTHR1 (human) receptor agonism. Potency, µM (top dose mostly 115 µM), inactives show top-dose activation, actives largely listed as activators. 410,000 compounds, 0.075% hits. Q03431. HEK293 GP2 PTHR1 cells, GloSensor cAMP luminescence, 1 h. AID 743266; note: potency is the fitted concentration of half-maximal effect; nearly all actives have a fitted effect of over 55% in size
Target sequence (Q03431 whole entry, looked up): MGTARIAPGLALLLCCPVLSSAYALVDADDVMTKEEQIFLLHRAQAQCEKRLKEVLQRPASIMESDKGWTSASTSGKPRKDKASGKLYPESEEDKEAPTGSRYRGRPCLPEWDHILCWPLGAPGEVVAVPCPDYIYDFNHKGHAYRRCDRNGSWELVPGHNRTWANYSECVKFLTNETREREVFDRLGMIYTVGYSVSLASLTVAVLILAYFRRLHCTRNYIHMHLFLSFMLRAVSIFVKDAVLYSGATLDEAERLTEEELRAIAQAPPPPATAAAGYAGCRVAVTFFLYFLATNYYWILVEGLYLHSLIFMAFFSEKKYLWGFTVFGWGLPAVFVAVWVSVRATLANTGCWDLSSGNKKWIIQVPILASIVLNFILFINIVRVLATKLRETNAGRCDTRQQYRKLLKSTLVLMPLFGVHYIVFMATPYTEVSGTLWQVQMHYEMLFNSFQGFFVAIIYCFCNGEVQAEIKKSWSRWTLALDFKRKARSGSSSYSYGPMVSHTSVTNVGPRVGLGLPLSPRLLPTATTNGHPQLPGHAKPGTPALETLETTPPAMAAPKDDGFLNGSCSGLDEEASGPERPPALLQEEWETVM
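HEK-293-derived GP2 cells expressing PTHR1 and a GloSensor cAMP reporter, 3,000/well, plated overnight, given luciferin plus IBMX (each 0.5 mM as added) for 1 h at 37 °C, then compound for 1 h at 37 °C. Luminescence was read after 15 min at room temperature.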
DRD3 agonist: agonists of human D3 dopamine receptor; P35462; D3R DiscoveRx beta-arrestin cells, luminescence, 90 min; max activation, %; 410,000 compounds, 0.58% hits; in the data active = max activation above about 30%; note: 0% is about no effect
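Cells at 1500/well, incubated overnight, then treated with pinned compounds (dopamine as control) for 90 min at 37 degrees C. DiscoveRx reagent added for 30 - 60 minutes at room temperature; luminescence read.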
CBFb RUNX1 block: blocks binding between human CBF-beta and RUNX1. Potency, µM (top dose mostly 59.8 µM), for inactives: top-dose activity, negative = inhibition, usual class: inhibitors. AID 1477. 230,000 tested, under 10 active. AlphaScreen CBFb-His/RUNX1-biotin binding, biochemical; note: % of control where 0% means no effect
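Compounds were screened at multiple concentrations against a preformed CBF-beta(His)/RUNX1(biotin) complex (30 nM of each) for 15 min at room temperature, followed by 90 min with nickel and streptavidin beads and AlphaScreen reading.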
D3 antag: D3 dopamine receptor (human) antagonism. D3R cells, DiscoveRx beta-arrestin luminescence, antagonist mode; stronger effect = lower value. max response, negative = inhibition, %. 360,000 compounds, 2.5% hits; in the data active = max response below about -50%; inconclusive = no clear call, values can overlap the other calls; note: % is set by controls: 0 for no effect and ±100 for the full control effect
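Cells plated overnight at 1500 cells/well, then exposed to library compounds with dopamine controls for 90 minutes at 37 degrees C. DiscoveRx reagent added for 30–60 minutes at room temperature; luminescence read, quantitative HTS format.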
MBNL1 CUG block: inhibitors of human MBNL1 binding to CUG repeat RNA; 280,000 compounds, 0.036% hits; AID 2675; Q9NR56; Potency, µM (series often up to 57.5 µM), for inactives: at the highest dose activity change, negative = inhibition, most hits filed as inhibitors; TR-FRET MBNL1-His/biotin-(CUG)12 binding, 665/545 ratio; active = well fitted inhibition curve with a large enough effect in the signal ratio, with a control signal flat, not every such curve was filed as active; inconclusive = small, poorly fitted or top-dose-only effect, or effect the other way, or a change in a side signal; inactive = no such curve, though single readings can be large or run the other way; the % refers to the signal ratio; note: potency is the fitted concentration of half-maximal effect; % is set by controls: 0 for no effect and ±100 for the full control effect
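Ratiometric TR-FRET (665 over 545 nm, excitation 340 nm) tracks disruption of MBNL1-His/biotin-(CUG)12 complex after 60 min at room temperature, with compounds at 92 nM to 58 uM final.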
Numbers without * were called inactive; i = inactive; ? = inconclusive; · = not tested or not shown; [ ] = dose if it differs, or a comment. Unless noted, calls come from the whole dose curve; as a rule, active = well fitted curve in the direction sought with a large enough effect; inconclusive = small, poorly fitted or top-dose-only effect, or another doubt; inactive = no such curve, though single readings can be large; an effect the other way counts as inactive or inconclusive.

SMILES | Integrin act MD | PTHR1 ag | DRD3 agonist | CBFb RUNX1 block | D3 antag | MBNL1 CUG block
COc1ccc(C)c(-n2c(=O)n(Cc3ccccc3)c(=O)c3[nH]cnc32)c1 | 0% | -18% | -29 | -1% | -97* | ·
CCN(c1ccccc1)S(=O)(=O)c1ccc(N2CCN(c3ccc(OC)cc3)CC2)nc1 | 16% | -15% | -1 | · | 3 | ·
O=C(CN1CCN(Cc2ccc(Cl)cc2)CC1)N/N=C/c1c[nH]c2ccccc12 | -1% | i | -10 | 3% | 2 | 16%
COc1ccc(-c2noc(CN3CCCC(OCc4ccccn4)C3)n2)cc1 (stereo not drawn) | -39% | -19% | -7 | 5% | 23 | -9%
O=C(C[n+]1ccc2ccccc2c1)c1ccccc1 | 0% | i | -3 | 8% | -5 | ?
CC(COc1ccccc1)NN (stereo not drawn) | · | · | 67* | · | · | ·
CC(C)Cn1c(N)c(C(=O)COC(=O)C2CC(=O)N(Cc3ccccc3Cl)C2)c(=O)n(C)c1=O (stereo not drawn) | -41% | -22% | 39* | 5% | 58 | ·
COc1cc(Br)c(/C=C/c2ccc3cccc(O)c3n2)cc1OC | -32% | i | -5 | · | -8 | -8%
CC(=O)c1ccc(NC(=O)Nc2ccc(Cl)cc2)cc1 | 3% | -52%[57.5 µM] | 0 | -2% | 11 | -2%
CC(=O)N(Cc1ccc(F)cc1)C1=C(NCCc2ccccc2)C(=O)c2ccccc2C1=O | -59% | -46%[57.5 µM] | 4 | ? | -54* | ?
COC(=O)C1SCC2C(=O)N(Cc3cccc(C)c3)CC(=O)N21 (stereo not drawn) | 17% | i | -1 | 5% | -3 | 0%
CCOC(=O)COc1cc2c(C(=O)OCC)c(C)oc2cc1Br | -10% | i | 35* | 1% | -6 | ?
O=C(NCC(c1cccs1)N1CCOCC1)c1cc2ccccc2oc1=O (stereo not drawn) | 14% | -35% | 2 | · | -16 | ·
O=C(Nc1ccc(OCc2ccccc2)cc1)Nc1nnc([C@H]2C[C@H](O)[C@@H](CO)O2)s1 | · | i | -14 | · | -53* | ·
CCSc1nc(-c2ccco2)ccc1C#N | -27% | -13% | 4 | 3% | -54* | 14%
O=C(c1ccccc1Br)N1CCN(c2ccccn2)CC1 | 0% | i | 33* | · | -11 | -5%
O=C(O)CCn1cc(-c2ccc(Cl)cc2)nc1-c1ccc(Cl)nc1 | -3% | -2% | 8 | · | 0 | ·
CC(C)Cc1ccc(C(C)C(N)=NCCc2ccccc2)cc1 (stereo not drawn) | -73% | -20% | -7 | · | ? | -6%
O=C(CSc1nccn1Cc1ccc(F)cc1)NC1CCCCC1 | 3% | -5% | 3 | · | -10 | ·
COc1ccccc1N1CCN(CCN2C(=O)C3CCCCN3C2=O)CC1 (stereo not drawn) | 3% | -4% | -21 | · | -79* | -3%
COc1cccc(CC2(CO)CCCN(C/C=C/c3ccccc3OC)C2)c1 (stereo not drawn) | -31% | -7% | -5 | 27% | -82* | -1%
CC(C)(C)NC(=O)CN1CCN(C(=O)CCl)CC1 | -60% | i | -6 | 5% | -3 | ?
COc1ccc(C(CNC(=O)c2oc3cc(Br)ccc3c2C)N2CCCCC2)cc1 (stereo not drawn) | 0% | i | -14 | · | -86* | 0%
O=C1C2CCCN2C(=O)N1CCN1CCN(c2ccccc2)CC1 (stereo not drawn) | 11% | i | -42 | 4% | -3 | ·
CCN1CCN(c2cc(N3CCc4ccccc4C3)c(F)cc2[N+](=O)[O-])CC1 | -18% | -31% | -29 | -15% | -79* | ?
SMILES | Integrin act MD | PTHR1 ag | DRD3 agonist | CBFb RUNX1 block | D3 antag | MBNL1 CUG block
Nc1nccnc1C(=O)OCC(=O)NCCc1ccc(S(N)(=O)=O)cc1 | 22% | 12% | 2 | · | 6 | ·
CCCCn1c(=N)n(CCCOc2ccc(F)cc2)c2ccccc21 | · | i | 2 | · | · | ·
CCCCCCN1C[C@H](O)[C@@H](n2cc(C3CC3)nn2)C[C@@H]1c1ccc(OC)cc1 | -11% | -19% | -8 | · | -8 | ·
O=C(COC(=O)c1ccc[nH]c1=O)NC1CCCCC1 | 17% | i | -2 | 3% | 2 | -13%
CCN(Cc1nc2ccccc2c(=O)[nH]1)C(=O)c1cc(C2CC2)nn1-c1ccccc1 | 7% | -4% | 5 | · | 2 | ·
CCOc1ccccc1OCCOc1ccccc1OC(C)C | -7% | 18%[57.5 µM] | 2 | 24% | 8 | -1%
COc1ccccc1NC(=O)CCN1CCCCCC1 | -7% | i | -33 | 11% | -111* | -8%
CCC(=O)c1c(O)cc(O)cc1O | · | · | 5 | 8% | · | ·
Cc1ccccc1C(=O)Nc1scc(-c2ccc(Br)cc2)c1C(=O)O | 2.8µM* | i | 10 | · | 16 | ·
C=CC(=O)NCCCc1cc(C(C)(C)C)c(O)c(C(C)(C)C)c1 | -8% | -17% | 4 | 4% | 1 | -8%
O=C(CSc1ncc(-c2ccccc2)n1C1CCCC1)N1CCc2ccccc21 | -40% | i | -35 | -5% | -85* | 2%
c1ccc(-c2nnc(CN3CCN(C(c4ccccc4)c4ccccc4)CC3)o2)cc1 | 23% | -23% | -10 | -2% | -56* | 3%
COc1cccc2c1C(=O)c1c(O)c3c(c(O)c1C2=O)C[C@@](O)(C(=O)CO)C[C@@H]3O[C@H]1C[C@H](N)[C@@H](O)[C@H](C)O1 | · | -26% | -64 | · | 0 | ·
NC1=NC2(CCN(Cc3ccccc3)CC2)n2c(nc3ccccc32)N1 | 2%[7.66 µM] | i | -9 | -4% | -75* | ?
O=c1c2cccnc2[nH]c(=S)n1CCCN1CCN(c2ccccc2F)CC1 | -3% | i | 7 | 2% | -55* | -7%
CCC(CN)CC(C)CCNCC(O)CNCC(C)CC(CC)CN (stereo not drawn) | · | · | -6 | · | · | ·
CCCCN(C(=O)c1cc(S(=O)(=O)N2CCCCC2)ccc1Cl)c1c(N)n(CC(C)C)c(=O)[nH]c1=O | -14% | i | 1 | · | -10 | ·
COc1cc(C(=O)OCCN2CCCCC2)ccc1O | 20% | i | -14 | -4% | -58* | -4%
O=[N+]([O-])c1ccc(Cl)cc1N/N=C/c1ccncc1 | 5.6µM* | i | -1 | · | 19 | ?
Cc1nc2scc(-c3ccc(C(C)(C)C)cc3)c2c(=O)n1N | 9% | -13% | 31* | 4% | 55 | -2%
CC1=C/C(=C(/c2ccc(O)c(C)c2)c2ccccc2S(=O)(=O)O)C=CC1=O | -20% | -11% | -19 | · | -56* | ·
COc1ccccc1Nc1nc(N)nc(CN2CCC(Cc3ccccc3)CC2)n1 | -9% | i | -4 | -8% | -59* | 6%
COc1ccc(C(CNC(=O)c2cccc(S(=O)(=O)N3CCCCC3)c2)N2CCCC2)cc1 (stereo not drawn) | -29% | 5% | -12 | · | -51* | ·
C[C@H](NC(=O)c1ccco1)C(=O)Nc1ccc(C#N)cc1 | 6% | i | -6 | · | -19 | 2%

Source: PubChem
